Assay results as given in PubChem BioAssay (Tox21).
Values joined by “and” are separate entries in the source; they are usually repeats but may differ in a detail not shown here. Identical values can stand only once. A number with no mark means an inactive call. Results filed as inconclusive are left out. A call without a number means that no potency is given here. Active and inactive are the calls of the source. Unless noted, the call rests on the fitted dose curve; in most records, active means well fitted curve in the direction sought with a large enough effect in the repeat runs; inconclusive means weak or mixed curves; inactive means no such curve, though single readings can be large; an effect the other way counts as inactive or inconclusive.

Columns and labels:
[1] = qHTS assay to identify small molecule agonists of the estrogen receptor alpha (ER-alpha) signaling pathway in the presence of an antagonist - cell viability counter screen (AID 1259386);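 further: cells exposed to compounds for 22 h at 37 °C before the viability read; nearly all actives have a fitted effect of over 30% in size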; further: potency means the concentration at half of the fitted maximal effect; on activity change, negative = cytotoxicity: series mostly up to about 92 µM
In short: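 Fluorescent CellTiter-Fluor viability signal from VM7Luc4E2 cells, with the reagent added during the final hour of a 22hr compound exposure at 37C in the presence of 10.0nM ICI-182,780.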

[2] = biological target: Progesterone receptor (Homo sapiens) (UniProt P06401); experiment: qHTS assay to identify small molecule agonists of the progesterone receptor (PR) signaling pathway (AID 1346784; calls by dose curve; further: nearly all actives have a fitted effect of over 30% in size; further: potency means the concentration at half of the fitted maximal effect)
Sequence of Progesterone receptor (Homo sapiens) (P06401 whole entry, looked up): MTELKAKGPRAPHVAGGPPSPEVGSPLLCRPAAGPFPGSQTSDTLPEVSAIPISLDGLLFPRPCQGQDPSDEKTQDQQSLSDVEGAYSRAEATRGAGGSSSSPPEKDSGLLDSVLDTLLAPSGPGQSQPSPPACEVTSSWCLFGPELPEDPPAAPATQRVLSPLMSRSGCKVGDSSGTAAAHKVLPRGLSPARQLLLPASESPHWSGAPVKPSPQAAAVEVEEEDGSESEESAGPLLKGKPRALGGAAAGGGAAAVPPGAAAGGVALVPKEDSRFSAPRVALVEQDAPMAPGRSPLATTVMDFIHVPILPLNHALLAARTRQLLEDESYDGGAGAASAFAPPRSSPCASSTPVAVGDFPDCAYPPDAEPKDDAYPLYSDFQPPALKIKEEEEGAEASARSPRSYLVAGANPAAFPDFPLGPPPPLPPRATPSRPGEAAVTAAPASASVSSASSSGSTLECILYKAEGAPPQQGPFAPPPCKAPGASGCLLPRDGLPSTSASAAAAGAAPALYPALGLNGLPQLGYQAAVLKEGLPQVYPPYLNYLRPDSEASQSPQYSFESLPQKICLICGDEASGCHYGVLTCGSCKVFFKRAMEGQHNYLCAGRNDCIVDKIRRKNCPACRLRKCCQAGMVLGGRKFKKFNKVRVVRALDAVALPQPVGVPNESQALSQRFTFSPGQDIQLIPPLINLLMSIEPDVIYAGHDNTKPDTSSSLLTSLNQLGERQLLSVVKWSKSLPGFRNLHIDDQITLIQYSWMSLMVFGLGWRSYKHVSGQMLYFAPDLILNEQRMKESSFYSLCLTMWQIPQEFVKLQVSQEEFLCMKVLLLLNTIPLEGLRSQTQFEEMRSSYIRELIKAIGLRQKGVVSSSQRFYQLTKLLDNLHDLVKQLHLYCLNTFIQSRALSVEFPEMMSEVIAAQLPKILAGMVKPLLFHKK
In short: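 Reporter assay, GripTite PR-UAS-bla HEK 293T cells: 16 hr exposure to DMSO-dissolved compounds at 37C, 5% CO2, in steroid-depleted (2% charcoal-stripped FBS) medium; beta-lactamase measured by FRET fluorescence.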

[3] = qHTS assay to identify small molecule antagonists of the progesterone receptor (PR) signaling pathway - cell viability counter screen (AID 1346798); further: nearly all actives have a fitted effect of over 50% in size; further: potency means the concentration at half of the fitted maximal effect; on activity change, negative = cytotoxicity: series mostly up to about 92 µM
In short: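 In the same plates used for the beta-lactamase readout, cell viability of compound- and R5020-treated PR-UAS-bla HEK293T cells (16 hr, 37C) was assessed by CellTiter-Glo luminescence.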

[4] = qHTS assay to identify small molecule antagonists of the TGF-beta/Smad signaling pathway - cell viability counter screen (AID 1346824); further: nearly all actives have a fitted effect of over 50% in size
In short: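 SBE-bla HEK 293T cells were plated overnight at 37 C, then given compounds in DMSO plus TGF-beta1 (added as 0.25 ng/mL solution) for 5 hr. After the bla read, CellTiter-Glo was added to the same wells and luminescence read after 30 min at room temperature.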

[5] = qHTS assay to identify small molecule agonists of the TGF-beta/Smad signaling pathway - cell viability counter screen (AID 1346829); further: top concentration of the series differs between compounds; nearly all actives have a fitted effect of over 45% in size
In short: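 Tox21 qHTS format: SBE-bla HEK 293T cells treated with DMSO-dissolved compounds for 5 hr; CellTiter-Glo luminescence after 30 min at room temperature.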

[6] = qHTS assay to identify small molecule agonists of the TGF-beta/Smad signaling pathway (AID 1346859; active means well fitted activation curve with a large enough effect in the signal ratio in the repeat runs, not every such curve was filed as active; the % refers to the signal ratio; further: series mostly up to about 77 µM)
In short: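 Screening used HEK 293T SBE-bla cells at 4,000/well. Test agents: 5 hr, 37 C. Detection: FRET substrate, 2 hr RT, then excitation 405 nm with emissions at 460 and 530 nm.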

[7] = biological target: Thyrotropin-releasing hormone receptor (Homo sapiens) (UniProt P34981); experiment: qHTS assay to identify small molecule antagonists of the thyrotropin-releasing hormone receptor (TRHR) signaling pathway (AID 1346877; active means well fitted inhibition curve with a large enough effect in the repeat runs, not every such curve was filed as active; further: series mostly up to about 51 µM)
Sequence of Thyrotropin-releasing hormone receptor (Homo sapiens) (P34981 whole entry, looked up): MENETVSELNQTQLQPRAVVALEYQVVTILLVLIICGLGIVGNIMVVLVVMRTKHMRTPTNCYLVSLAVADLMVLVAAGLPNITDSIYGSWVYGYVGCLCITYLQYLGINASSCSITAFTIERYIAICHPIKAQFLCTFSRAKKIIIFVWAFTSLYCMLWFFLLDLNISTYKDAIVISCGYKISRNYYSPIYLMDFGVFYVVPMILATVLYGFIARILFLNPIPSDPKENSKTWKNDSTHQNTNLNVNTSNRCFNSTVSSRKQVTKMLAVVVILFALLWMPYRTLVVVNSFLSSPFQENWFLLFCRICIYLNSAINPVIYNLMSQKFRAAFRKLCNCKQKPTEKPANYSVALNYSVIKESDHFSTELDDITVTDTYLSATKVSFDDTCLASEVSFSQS
In short: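 In this cell-based calcium flux format, HEK293 cells expressing TRHR received test compound for 5 min before the agonist TRH (1 nM final). Dye loading lasted 2 h at 37 °C.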

[8] = biological target: Thyrotropin-releasing hormone receptor (Homo sapiens) (UniProt P34981); experiment: qHTS assay to identify small molecule agonists of the thyrotropin-releasing hormone receptor (TRHR) signaling pathway (AID 1346891; calls by dose curve; further: series mostly up to about 58 µM)
In short: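 Readout was intracellular calcium fluorescence in TRHR-Hek293 cells. Cells were incubated 18 h, dye-loaded 2 h at 37 °C, and treated with compound in agonist mode.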

[9] = biological target: Progesterone receptor (Homo sapiens) (UniProt P06401); experiment: qHTS assay to identify small molecule antagonists of the progesterone receptor (PR) signaling pathway (AID 1346795; active means well fitted inhibition curve with a large enough effect in the signal ratio in the repeat runs, not every such curve was filed as active; the % refers to the signal ratio; further: potency means the concentration at half of the fitted maximal effect)
In short: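 Stimulus R5020 at 1 nM final; cells HEK293T PR-UAS-bla; medium with 2% charcoal-stripped FBS; compound exposure 16 hr at 37C, 5% CO2; detection by FRET beta-lactamase substrate, 2 hr, room temperature.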

[10] = qHTS assay to identify small molecule agonists of the progesterone receptor (PR) signaling pathway - cell viability counter screen (AID 1346799; calls by dose curve; further: nearly all actives have a fitted effect of over 45% in size; further: potency means the concentration at half of the fitted maximal effect)
In short: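 Multiplexed viability read: CellTiter-Glo luminescence, 30 min RT, following LiveBLAzer FRET measurement on PR-UAS-bla HEK293T cells exposed to compounds 16 hr.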

With `Cl[Si](Cl)(c1ccccc1)c1ccccc1` the Potency [1] was “inactive”, the Potency [2] was “inactive” and the Potency [3] was “inactive”. The Potency [4] was “inactive”, the Potency [5] was “inactive” and the Potency [6] was “inactive”. For the same molecule, the Potency [7] was “inactive” and the outcome [8] was “inactive”.
For `O=[N+]([O-])c1ccc(O)cc1C(F)(F)F`, the Potency [1] was 27.3 µM (active), the Potency [2] was “inactive” and the Potency [3] was “inactive”. The Potency [4] was “inactive”, the Potency [5] was “inactive” and the Potency [6] was “inactive”. For the same molecule, the Potency [7] was “inactive” and the outcome [8] was “inactive”.
With `C#CC1(O)CC[C@H]2[C@@H]3CCC4=CCCC[C@@H]4[C@H]3CC[C@@]21C` (stereo partly specified) the Potency [1] was “inactive”, the Potency [2] was 0.486 µM (active) and the Potency [4] was “inactive”. The Potency [6] was “inactive”, the Potency [7] was “inactive” and the outcome [8] was “inactive”.
With `O=C1CCCCCCCCCCCCCCCO1` the Potency [1] was “inactive”, the Potency [2] was “inactive” and the Potency [3] was “inactive”. For the same molecule, the Potency [4] was “inactive”, the Potency [5] was “inactive” and the Potency [6] was “inactive”. For the same molecule, the Potency [7] was “inactive” and the outcome [8] was “inactive”.
For `COc1ccc(-c2coc3cc(O)ccc3c2=O)cc1`, the Potency [1] was “inactive”, the Potency [2] was “inactive” and the Potency [4] was “inactive”. The Potency [6] was “inactive”, the Potency [7] was “inactive” and the outcome [8] was “inactive”.
For `CN(C)Cc1ccccc1O`, the Potency [2] was “inactive”, the Potency [9] was “inactive” and the Potency [3] was “inactive”. For the same molecule, the Potency [10] was “inactive”, the Potency [4] was “inactive” and the Potency [5] was “inactive”. The Potency [6] was “inactive”, the Potency [7] was “inactive” and the outcome [8] was “inactive”.
For `CCN(CC)C(=O)c1cc(S(=O)(=O)Cc2ccccc2)c(N2CCC(c3ccccc3)CC2)cc1N(CC)CCN(C)C`, the Potency [1] was “inactive”, the Potency [3] was 19.1 µM (active) and the Potency [10] was 8.53 µM (active). The Potency [7] was “inactive” and the outcome [8] was “inactive”.
In the case of `CCCc1ccc(OCC(=O)N2CCN(C(=O)COc3ccc(CCC)cc3OC)CC2)c(OC)c1`, the Potency [2] is reported as “inactive”, the Potency [9] is reported as “inactive” and the Potency [3] is reported as “inactive”. For the same molecule, the Potency [10] was “inactive”, the Potency [4] was “inactive” and the Potency [5] was “inactive”. The Potency [6] was “inactive”, the Potency [7] was “inactive” and the outcome [8] was “inactive”.
For `Oc1c(I)cc(Cl)c2cccnc12`, the Potency [2] was “inactive”, the Potency [9] was 6.84 µM (active) and 7.5 µM (active) and the Potency [3] was “inactive”. For the same molecule, the Potency [10] was “inactive”, the Potency [4] was “inactive” and the Potency [5] was “inactive”. For the same molecule, the Potency [6] was “inactive”, the Potency [7] was “inactive” and the outcome [8] was “inactive”.
For `O=C(O)c1ccc2cc(C(=O)O)ccc2c1`, the Potency [2] was “inactive”, the Potency [9] was “inactive” and the Potency [3] was “inactive”. For the same molecule, the Potency [10] was “inactive”, the Potency [4] was “inactive” and the Potency [6] was “inactive”. The Potency [7] was “inactive” and the outcome [8] was “inactive”.
With `Nc1cc(Cl)c(O)c(Cl)c1` the Potency [2] was “inactive”, the Potency [9] was “inactive” and the Potency [3] was “inactive”. The Potency [4] was “inactive” and the Potency [6] was “inactive”.
For `C#Cc1ccc(-c2ccccc2F)cc1`, the Potency [2] was “inactive”, the Potency [9] was “inactive” and the Potency [3] was “inactive”. For the same molecule, the Potency [4] was “inactive”, the Potency [5] was “inactive” and the Potency [6] was “inactive”. For the same molecule, the Potency [7] was “inactive” and the outcome [8] was “inactive”.
For `CC[C@H](C)COC(=O)/C=C/c1ccc(N=Cc2ccc(OC)cc2)cc1`, the Potency [2] was “inactive”, the Potency [9] was 30.6 µM (active) and the Potency [3] was “inactive”. The Potency [10] was “inactive”, the Potency [4] was “inactive” and the Potency [5] was “inactive”. The Potency [6] was “inactive”.
With `CCCCCC(C)OC(=O)COc1ccc(Cl)c2cccnc12` (stereo unspecified) the Potency [2] was “inactive”, the Potency [9] was 54.5 µM (active) and the Potency [3] was “inactive”. For the same molecule, the Potency [4] was “inactive”, the Potency [5] was “inactive” and the Potency [6] was “inactive”. The Potency [7] was “inactive” and the outcome [8] was “inactive”.
With `c1ccc(SSc2ccccc2)cc1` the Potency [1] was “inactive”, the Potency [3] was “inactive” and the Potency [10] was “inactive”. The Potency [4] was “inactive”, the Potency [5] was “inactive” and the Potency [7] was “inactive”. The outcome [8] was “inactive”.
With `CCCCCc1ccc(Cl)cc1` the Potency [2] was “inactive”, the Potency [9] was “inactive” and the Potency [3] was “inactive”. The Potency [10] was “inactive”, the Potency [4] was “inactive” and the Potency [5] was “inactive”. The Potency [6] was “inactive”, the Potency [7] was “inactive” and the outcome [8] was “inactive”.
In the case of `O=C(/C=C/c1ccc(O)c(O)c1)O[C@@H](C(=O)O)[C@@H](OC(=O)/C=C/c1ccc(O)c(O)c1)C(=O)O`, the Potency [2] is reported as “inactive”, the Potency [9] is reported as “inactive” and the Potency [3] is reported as “inactive”. For the same molecule, the Potency [4] was “inactive”, the Potency [6] was “inactive” and the Potency [7] was “inactive”. The outcome [8] was “inactive”.
In the case of `CC(C)(C)c1ccc(C(O)CCCN2CCC(C(O)(c3ccccc3)c3ccccc3)CC2)cc1` (stereo unspecified), the Potency [2] is reported as “inactive”, the Potency [9] is reported as “inactive” and the Potency [3] is reported as “inactive”. The Potency [10] was “inactive” and the Potency [4] was “inactive”.
`C[C@H]1NCc2cc(-c3ccc4c(=O)c(C(=O)O)cn(C5CC5)c4c3OC(F)F)ccc21` showed an activation [2] of -1.22% [at 19 µM], an activity change, negative = inhibition [9] of 2.98% [at 18.9 µM] and an activity change, negative = cytotoxicity [3] of -2.19% [at 18.9 µM]. The activity change, negative = cytotoxicity [10] was -10.9% [at 19 µM], the viability change, negative = cytotoxic [4] was -2.18% [at 15.8 µM] and the activity change, negative = cytotoxicity [5] was 0.347% [at 15.8 µM]. The activation [6] was -4.87% [at 15.8 µM], the activity, negative = inhibition [7] was 5.68% [at 10.5 µM] and the activation [8] was 0.004% [at 11.8 µM].
In the case of `O=C1CCc2ccc(OCCCCN3CCN(c4cccc(Cl)c4Cl)CC3)cc2N1`, the Potency [1] is reported as 29.8 µM (active), the Potency [7] is reported as “inactive” and the outcome [8] is reported as “inactive”.
For `Cc1nc2n(c(=O)c1CCN1CCC(c3noc4cc(F)ccc34)CC1)CCCC2`, the Potency [2] was “inactive”, the Potency [9] was “inactive” and the Potency [3] was “inactive”. For the same molecule, the Potency [10] was “inactive”, the Potency [4] was “inactive” and the Potency [5] was “inactive”. The Potency [6] was “inactive”, the Potency [7] was “inactive” and the outcome [8] was “inactive”.
For `C=Cc1ccccc1C=C`, the Potency [2] was “inactive”, the Potency [9] was “inactive” and the Potency [3] was “inactive”. For the same molecule, the Potency [10] was “inactive”, the Potency [4] was “inactive” and the Potency [5] was “inactive”. The Potency [6] was “inactive”, the Potency [7] was “inactive” and the outcome [8] was “inactive”.
For `O=[N+]([O-])c1cccc(C(F)(F)F)c1`, the Potency [2] was “inactive”, the Potency [9] was “inactive” and the Potency [3] was “inactive”. For the same molecule, the Potency [10] was “inactive”, the Potency [4] was “inactive” and the Potency [6] was “inactive”. The Potency [7] was “inactive” and the outcome [8] was “inactive”.
In the case of `CN(C)C(=O)COC(=O)Cc1ccc(OC(=O)c2ccc(N=C(N)N)cc2)cc1`, the Potency [2] is reported as “inactive”, the Potency [9] is reported as “inactive” and the Potency [3] is reported as “inactive”. The Potency [10] was “inactive”, the Potency [4] was “inactive” and the Potency [5] was “inactive”. The Potency [6] was “inactive”, the Potency [7] was “inactive” and the outcome [8] was “inactive”.
With `CC(C)Cn1cnc2c(N)nc3ccccc3c21` the activation [2] was 1.05% [at 19 µM], the activity change, negative = inhibition [9] was 5.77% [at 18.9 µM] and the activity change, negative = cytotoxicity [3] was 10.2% [at 18.9 µM]. For the same molecule, the activity change, negative = cytotoxicity [10] was 13.4% [at 19 µM], the viability change, negative = cytotoxic [4] was 1.27% [at 15.8 µM] and the activity change, negative = cytotoxicity [5] was 6.14% [at 15.8 µM]. It also gave an activation [6] of -1.86% [at 15.8 µM].
